Compound activity: PubChem, The Scripps Research Institute Molecular Screening Center
TEAD-YAP inh – TEAD-YAP interaction inhibition, primary screen, TEAD-YAP interaction inhibitor project, luminescence, HEK-TIYL cells; actives 1.4% (n = 640,000); TEAD-Gal4/YAP UAS-luciferase luminescence; inhibition, % at 9.12 µM; in the data active = inhibition above about 32%;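 note: 0% = median of test compound wells and 100% = reference inhibitor wells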
GPR151 ag – activators of human GPR151, primary screen, cell-based, PathHunter beta-arrestin, luminescence; G-protein coupled receptor 151 (Homo sapiens), Q8TDV0; PathHunter beta-arrestin GPR151 cells; activation, % at 11.2 µM; actives 1% (n = 650,000); AID 1508602, 2020; in the data active = activation above about 4.9%;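 note: 0% = median of compound wells and 100% = cells with positive control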
Target sequence (Q8TDV0 whole entry, looked up): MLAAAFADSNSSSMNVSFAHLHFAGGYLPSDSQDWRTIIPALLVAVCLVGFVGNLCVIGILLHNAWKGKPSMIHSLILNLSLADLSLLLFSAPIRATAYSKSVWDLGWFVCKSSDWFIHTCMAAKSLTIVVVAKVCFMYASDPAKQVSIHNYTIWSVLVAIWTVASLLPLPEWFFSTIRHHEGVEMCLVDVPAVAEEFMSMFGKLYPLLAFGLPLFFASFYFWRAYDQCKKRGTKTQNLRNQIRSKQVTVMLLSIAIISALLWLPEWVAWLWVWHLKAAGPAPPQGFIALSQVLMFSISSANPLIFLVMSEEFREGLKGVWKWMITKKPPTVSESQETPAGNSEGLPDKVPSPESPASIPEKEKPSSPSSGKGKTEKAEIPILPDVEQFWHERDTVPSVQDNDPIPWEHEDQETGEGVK
FBW7 activator – FBW7 E3 ligase activators, primary screen, biochemical, AlphaScreen, human. AlphaScreen FBW7–phospho-cyclin E peptide binding, activator screen. normalized activity (activation), % at 26.1 µM. actives 0.13% (n = 650,000). AID 1259310, 2017; in the data active = normalized activity above about 1.9%;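 note: purified mutant Fbw7 with reduced substrate affinity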
MITF primary – MITF inhibitors, primary screen, biochemical, AlphaScreen, human; actives 0.91% (n = 650,000); AlphaScreen MITF homodimerization, bead proximity signal; inhibition, % at 2.6 µM; Microphthalmia-associated transcription factor (Homo sapiens), O75030; AID 1259374, 2018; in the data active = inhibition above about 50%;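 note: 0% = vehicle wells with protein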
GPR151 conf act – GPR151 activators, triplicate retest, confirmation, cell-based, PathHunter beta-arrestin, luminescence; shares compounds with GPR151 ag; GPR151 PathHunter beta-arrestin cells, 90 min; % of EA-reagent control over plate median; activation, % at 11.2 µM; 6,700 tested, under 10 active; AID 1508609, 2020;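 active = mean percent activation across replicates above the confirmation screen cutoff of 4.91%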
GPR119 ag – GPR119 activators in beta-arrestin cells, counter-screen for GPR151 activator project, cell-based, PathHunter beta-arrestin, luminescence, triplicate | shares compounds with GPR151 ag | 90 min; 0 = compound-well median, 100 = enzyme-acceptor control | activation, % at 11.2 µM | actives 0.3% (n = 6,700);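 active = mean percent activation in the counterscreen above 29.09%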;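 note: counterscreen on off-target GPR119 to flag nonselective hits from the GPR151 activator screen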
* marks the source's active call; other numbers are inactive results; x = no result given. Sampled rows, rich in hits. Any-hit rate of the full collection: about 3.4%.

SMILES	TEAD-YAP inh	GPR151 ag	FBW7 activator	MITF primary	GPR151 conf act	GPR119 ag
O=C(Nc1ccccc1)N(Cc1cccs1)C1CCS(=O)(=O)C1 (centres undefined)	-3	1	0	17	x	x
Cc1ccc2oc3c(c(=O)c2c1)C(c1ccc(F)cc1)N(c1cc(C)on1)C3=O (centres undefined)	6	1	0	-4	x	x
Cc1ccccc1CN1CCCC(c2nc3ccccc3[nH]2)C1 (centres undefined)	3	0	0	6	x	x
O=C(CSc1nc2ccccc2s1)NCc1ccco1	-4	6.1*	0	2	0	5
CC(=O)Nc1ccc(Nc2nc(Nc3cccc(N(C)C)c3)ncc2C)cc1	8	5.5*	0	7	-1	-12
CC(NS(=O)(=O)c1ccc2ccccc2c1)c1ccccc1 (centres undefined)	1	1	0	-13	x	x
O=C(Cn1c(=O)oc2ccccc21)NCc1cccc(F)c1	-3	9.5*	0	11	1	10
Oc1ccc(Nc2nc3nonc3nc2Nc2ccccc2)cc1	-8	-2	0	20	x	x
CC(NC(=O)CCCn1c2ccccc2c2cn[nH]c(=O)c21)c1ccccc1 (centres undefined)	5	-1	0	3	x	x
c1ccc2c(c1)Nc1c(ccc3ccccc13)S2	-6	-1	0	13	x	x
CCC(C)C(=O)N1CCC(C(=O)Nc2ccc(-c3nc4ccccc4o3)cc2)CC1 (centres undefined)	-7	1	0	-9	x	x
[O-]/[N+](=C\c1ccncc1)c1ccc(Cl)cc1	5	5.2*	0	-1	2	13
O=C1/C(=C\c2cccnc2)Oc2cc(O)ccc21	9	1	0	-29	x	x
OCCNc1ncnc2sc3c(c12)CCC3	3	0	0	-3	x	x
CCn1cc(CNC(=O)CC2C(=O)NCCN2Cc2ccc(-c3ccccc3)cc2)cn1 (centres undefined)	4	0	0	3	x	x
COc1ccc(OCCOCCN2CCN(C)CC2)cc1	4	-1	0	12	x	x
COc1ccc(S(=O)(=O)NCCCCCC(=O)O)cc1C(=O)O	0	8.8*	0	10	1	-3
COc1cc2c(cc1OC)[C@@H](c1ccccc1)CN(C)CC2	2	7.5*	0	24	0	-8
O=C(Nc1ccc(O)c(-c2nc3ccccc3s2)c1)c1ccc(S(=O)(=O)N2CCOCC2)cc1	9	1	0	7	x	x
O=C(N/N=C/c1ccc(O)c(O)c1)C12CC3CC(CC(C3)C1)C2	-27	-1	0	0	x	x
CC(C)c1nnc(NC(=O)c2cc(Cl)ccc2Cl)s1	-12	5.1*	0	6	1	-9
Cc1cc(C)cc(NC(=O)C2CC23CCN(C(=O)C(C)(C)C)CC3)c1 (centres undefined)	1	1	0	-4	x	x
O=C(Nc1nc(-c2ccccc2)c(C(=O)c2ccccc2)s1)c1ccccc1[N+](=O)[O-]	14	5.0*	0	2	1	9
CC1=C(C(=O)Nc2ccc(F)cc2)C(c2ccsc2)C2=C(CC(C)(C)CC2=O)N1 (centres undefined)	-7	1	0	-15	x	x
COc1cc(C)ccc1OCCN1CCCCCC1	-8	0	0	1	x	x
SMILES	TEAD-YAP inh	GPR151 ag	FBW7 activator	MITF primary	GPR151 conf act	GPR119 ag
Cc1ccc(-n2ncc3c(=O)n(Cc4cccnc4)cnc32)cc1	-14	6.6*	0	15	0	0
CC[C@@H](C(=O)[C@@H](C)[C@@H](O)[C@H](C)CCc1ccc(C)c(O)c1C(=O)O)[C@H]1O[C@](CC)([C@H]2CC[C@](O)(CC)[C@H](C)O2)C[C@@H]1C	31	21*	0	-4	-1	-11
COc1cccc(CNS(=O)(=O)c2ccc(-c3ncnc4[nH]ccc34)cc2F)c1	-15	5.0*	0	28	1	-7
COc1ccc(C(=O)c2snc(NCc3ccccc3)c2N)cc1	-21	1	0	5	x	x
N#CCCN(CCC#N)C(=O)Cc1ccc(Br)cc1	7	2	1	12	x	x
Cc1c(Cl)cccc1N1CC(C(=O)Nc2sc3c(c2C#N)CCCC3)CC1=O (centres undefined)	-1	1	0	3	x	x
O=C(OCc1ccccc1)c1ccc(OC(=O)c2cc3ccccc3oc2=O)cc1	11	6.6*	0	-19	0	-2
CCN1CCN(C(c2ccccc2)c2sc3nc(-c4ccco4)nn3c2O)CC1 (centres undefined)	3	5.3*	0	-12	-1	2
Oc1ccc(C(c2ccc(O)cc2)c2ccc(F)cc2)cc1	7	7.7*	0	6	-1	20
COc1ccc(Cl)cc1NC(=O)CN(C)CC(=O)Nc1ccc(Br)cc1	5	7.5*	0	6	1	1
Cc1nc(O)c(C(c2ccccc2F)C(C#N)C#N)[nH]1 (centres undefined)	10	-1	0	5	x	x
Cc1ccc(Nc2c([N+](=O)[O-])c(=O)oc3ccccc23)cc1	-1	0	0	10	x	x
CCOC(=O)N1CCc2c(sc(NC(=O)/C=C/c3ccc([N+](=O)[O-])cc3)c2C#N)C1	29	1	0	1	x	x
CC1=CC2=NC(=O)/C(=C\c3ccc(-c4cccc(Cl)c4)o3)C(=N)N2O1	7	5.9*	0	-1	0	11
Cn1c2ccccc2c2nnc(SCC(=O)c3ccccc3)nc21	1	5.5*	0	-17	0	-3
Cc1c(C(=O)NC(=S)Nc2ncccc2O)cccc1[N+](=O)[O-]	0	5.4*	0	-4	0	-5
COc1cc(OC)c(NC(=O)NCCNc2nc(C)cc(N3CCCCC3)n2)cc1Cl	10	-1	0	2	x	x
CC(C)(C)C1CCC(OC(=O)Nc2ccccc2)CC1 (centres undefined)	-9	1	0	-11	x	x
O=C1c2ccc([N+](=O)[O-])cc2C(=O)N1c1ccc(O)cc1	7	2	0	-5	x	x
CCN(CC(=O)NC)S(=O)(=O)c1ccc(Cl)cc1	4	7.6*	1	6	-2	-17
O=C(Cc1ccsc1)NCC1Cc2c(F)ccc(-c3ccncc3)c2O1 (centres undefined)	24	17*	0	3	0	2
CCCN=C(CC)C1=C(O)CC(C)(C)CC1=O	-3	5.4*	0	-15	-1	-3
COCCn1c(C)cc(/C=C2/C(=O)NC(=O)N(C3CCCCC3)C2=O)c1C	9	7.0*	0	8	-1	-12
Cc1oc(C(=O)O)cc1CSCc1ccoc1C(=O)O	0	6.1*	0	3	1	-2
